For seven compounds, Potency and outcome results are on record in PubChem BioAssay (Tox21).

Test [1] in a line: qHTS assay to identify small molecule agonists of the vitamin D receptor (VDR) signaling pathway - cell viability counter screen (AID 743224). Further: series mostly up to about 63 µM; nearly all actives have a fitted effect of over 50% in size. In a few lines: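 Compounds were pin-transferred onto VDR-bla cells plated 4 h earlier; following 16 h incubation at 37C, cell viability was quantified by CellTiter-Glo luminescence after 30 min at room temperature.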
For orientation: In qHTS, concentration-response curves come from the screen itself.

Test [2] in a line: qHTS assay to identify small molecule antagonists of the vitamin D receptor (VDR) signaling pathway - cell viability counter screen (AID 743225). Further: nearly all actives have a fitted effect of over 50% in size. Further: potency means the concentration at half of the fitted maximal effect. In a few lines: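 VDR-bla HEK 293T cells, 4 h pre-incubation at 37C, then compound plus 1-alpha,25-dihydroxyvitamin D3 (3 nM final) for 16 h. After the beta-lactamase FRET read, CellTiter-Glo was added to the same wells; luminescence after 30 min at room temperature.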

The nature of test [3]: qHTS assay to identify small molecule agonists of the NFkB signaling pathway - cell viability counter screen (AID 1159515; calls by dose curve; further: series mostly up to about 61 µM; nearly all actives have a fitted effect of over 55% in size). In a few lines: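 Parallel cytotoxicity counter screen in ME-180 cells carrying an NFkB-response-element beta-lactamase reporter, 2,000 cells/well. Compound exposure lasted 5 hr at 37 C, 5% CO2. Cell viability was quantified by CellTiter-Glo luminescence.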

Test [4] is described as follows: qHTS assay to identify small molecule agonists of the endoplasmic reticulum stress response signaling pathway (AID 1159516; active means well fitted activation curve with a large enough effect in the signal ratio in the repeat runs, not every such curve was filed as active; the % refers to the signal ratio). In a few lines:
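Using a HeLa line with an ESRE-driven beta-lactamase gene, agonist activity was measured by FRET substrate fluorescence (460 and 530 nm emission) after cells were treated with compounds for 5 hr at 37 C and 5% CO2.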

Test [5] is described as follows: qHTS assay to identify small molecule agonists of the endoplasmic reticulum stress response signaling pathway - cell viability counter screen (AID 1159517; calls by dose curve;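 further: HeLa cells carrying an ER stress response element beta-lactamase reporter; series mostly up to about 61 µM; nearly all actives have a fitted effect of over 50% in size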). In a few lines: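 After overnight attachment, ESRE-bla HeLa cells were treated with Tox21 library compounds for 5 hr. CellTiter-Glo luminescence, read 30 min post-addition at room temperature, reported viability.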

Test [6] in a line: qHTS assay to identify small molecule antagonists of the retinoid-related orphan receptor gamma (ROR-gamma) signaling pathway - cell viability counter screen (AID 1159520). Further: nearly all actives have a fitted effect of over 50% in size. Further: potency means the concentration at half of the fitted maximal effect. In a few lines:
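Cytotoxicity was read from cellular ATP (CellTiter-Glo luminescence) after 16 hr at 37 C with 1 uM doxycycline induction. The inducer was added 2 hr after compound transfer to Tet-on ROR gamma CHO cells.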

The nature of test [7]: qHTS assay to identify small molecule agonists of the AP-1 signaling pathway - cell viability counter screen (AID 1159525; calls by dose curve; further: nearly all actives have a fitted effect of over 55% in size). In a few lines:
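Intracellular ATP by Cell Titer Glo luminescence (30 min, RT) in the same ME-180 AP-1-bla wells after the 5 h compound exposure at 37 °C. Normalised to tetra n-octyl ammonium bromide and DMSO controls.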

Test [8] can be described thus: qHTS assay to identify small molecule agonists of the AP-1 signaling pathway (AID 1159526; calls by dose curve).
Test [9] concerns the target Retinoic acid receptor RXR-alpha (Homo sapiens) (UniProt P19793). Put plainly: qHTS assay to identify small molecule agonists of the RXR signaling pathway (AID 1159527; calls by dose curve; further: nearly all actives have a fitted effect of over 35% in size). A digest of the protocol: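 GeneBLAzer RXR-alpha-UAS-bla HEK 293T cells in medium with 2% charcoal-stripped FBS, pre-incubated 5 hr at 37 C, then exposed to compounds 16 hr. Beta-lactamase reporter read by FRET substrate, 2 hr room temperature, 460/530 nm emission.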

A short description of test [10]: qHTS assay to identify small molecule agonists of the RXR signaling pathway - cell viability counter screen (AID 1159529). Further: nearly all actives have a fitted effect of over 50% in size. Further: potency means the concentration at half of the fitted maximal effect. A digest of the protocol: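 RXR-alpha-UAS-bla HEK 293T cells in medium with 2% charcoal-stripped FBS were preincubated 5 hr, then exposed to compounds for 16 hr at 37 C. Viability was read as CellTiter-Glo luminescence after 30 min at room temperature.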

The nature of test [11]: qHTS assay to identify small molecule antagonists of the retinoid acid receptor (RAR) signaling pathway - cell viability counter screen (AID 1159551). Further: nearly all actives have a fitted effect of over 35% in size. In a few lines:
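ATP-based viability, C3RL4 cells, 6 h at 37 C with 1 uM final retinol co-added after compound; luminescence read 30 min post CellTiter-Glo, RT.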

Test [12] is described as follows: qHTS assay to identify small molecule antagonists of the retinoic acid receptor (RAR) signaling pathway (AID 1159552; further: nearly all actives have a fitted effect of over 50% in size). A digest of the protocol:
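RARE-luc C3RL4 cells; cpds + 1 uM (final) retinol, 6 hr, 37 C/5% CO2; luciferase reagent, 30 min RT, luminescence readout. Inhibitors of retinol-driven signal scored.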

The nature of test [13]: qHTS assay to identify small molecule agonists of the retinoic acid receptor (RAR) signaling pathway (AID 1159553). A digest of the protocol:
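Quantitative high-throughput format: the Tox21 10K library was tested on C3RL4 RARE-luciferase cells for 6 hr at 37 C and 5% CO2, with luminescence measured after a 30 min room-temperature reagent step.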

Test [14] in a line: qHTS assay to identify small molecule antagonists of the estrogen related receptor (ERR) signaling pathway from Tox21 library - cell viability counter screen (AID 1224834). Further: nearly all actives have a fitted effect of over 30% in size. In a few lines:
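Compounds in DMSO were pinned onto ERR cells that had been incubated for 6 h, and the plates were held at 37 C for 17.5 h. CellTiter-Fluor reagent was then added and fluorescence was measured after 30 min.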

In test [15] the target is Luciferin 4-monooxygenase (Photinus pyralis) (UniProt P08659). Put plainly: qHTS assay to identify small molecule inhibitors of firefly luciferase (AID 1224835). Further: series mostly up to about 120 µM; nearly all actives have a fitted effect of over 25% in size. In a few lines:
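Inhibition of purified Photinus luciferase is measured by luminescence. Substrate levels (D-luciferin, ATP) sit at their KM values. Each compound is tested in a concentration series.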

The target in test [16] is Nuclear receptor ROR-gamma (Homo sapiens) (UniProt P51449). Kind of test: qHTS assay to identify small molecule antagonists of the retinoid-related orphan receptor gamma (ROR-gamma) signaling pathway (AID 1159521; further: nearly all actives have a fitted effect of over 50% in size; further: potency means the concentration at half of the fitted maximal effect). A digest of the protocol: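 Tet-on RORγ CHO cells carrying a ROR response element–luciferase reporter were pretreated with compounds for 2 h, then induced with 1 uM (final) doxycycline hyclate for 16 h at 37 C. Antagonism was read as decreased ONE-Glo luminescence.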

Test [17] in a line: qHTS assay to identify small molecule antagonists of the estrogen related receptor (ERR) signaling pathway (AID 1224819). A digest of the protocol: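 ERR reporter cell line (NTP) plated at 2,000 cells/well, settled 6 h at 37C/5% CO2, then exposed to LOPAC compounds for 18 h at 37C. One-Glo luciferase luminescence read after 30 min at room temperature.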
The test system of test [18] is estrogen-related receptor alpha (ERRalpha) with PGC-1alpha coactivator, human. Put plainly: qHTS assay to identify small molecule antagonists of the estrogen related receptor signaling pathway with the pleiotropic PPARgamma coactivator (PGC) (AID 1224821; calls by dose curve). A digest of the protocol: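 PGC/ERR reporter cells; 6 h pre-incubation 37 C/5% CO2; pin-tool compound in DMSO, 18 h 37 C; One-Glo added, 30 min RT; luminescence read. qHTS antagonist mode.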

Test [19] is described as follows: qHTS assay to identify small molecule agonists of the estrogen related receptor signaling pathway with the pleiotropic PPARgamma coactivator (PGC) (AID 1224823). A digest of the protocol: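 Luminescence readout (One-Glo, 30 min RT) from PGC/ERR cell line treated 18 h at 37 C with pin-tool-delivered DMSO compound solutions; cells plated 6 h before dosing. Quantitative HTS format.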

Molecules are shown by their SMILES. Where “and” joins values, the source holds several entries; their conditions need not be identical. Equal entries are not always repeated. Inconclusive results are not listed. Calls of active or inactive are those of the source. Unless noted, the call rests on the fitted dose curve; in most records, active means well fitted curve in the direction sought with a large enough effect in the repeat runs; inconclusive means weak or mixed curves; inactive means no such curve, though single readings can be large; an effect the other way counts as inactive or inconclusive.

Sequence of Retinoic acid receptor RXR-alpha (Homo sapiens) (P19793 whole entry, looked up): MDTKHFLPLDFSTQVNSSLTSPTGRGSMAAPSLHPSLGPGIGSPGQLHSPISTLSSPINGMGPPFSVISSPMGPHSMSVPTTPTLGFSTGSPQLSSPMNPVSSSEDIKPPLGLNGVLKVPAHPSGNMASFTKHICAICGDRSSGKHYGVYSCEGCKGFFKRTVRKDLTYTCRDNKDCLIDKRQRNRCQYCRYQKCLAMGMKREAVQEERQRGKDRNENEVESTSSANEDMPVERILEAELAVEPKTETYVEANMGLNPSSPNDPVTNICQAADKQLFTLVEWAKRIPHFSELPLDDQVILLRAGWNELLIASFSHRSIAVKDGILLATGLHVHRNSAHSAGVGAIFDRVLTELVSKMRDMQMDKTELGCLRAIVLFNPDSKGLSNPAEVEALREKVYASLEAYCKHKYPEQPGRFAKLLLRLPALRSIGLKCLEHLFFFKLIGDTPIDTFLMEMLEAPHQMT
Sequence of Luciferin 4-monooxygenase (Photinus pyralis) (P08659 whole entry, looked up): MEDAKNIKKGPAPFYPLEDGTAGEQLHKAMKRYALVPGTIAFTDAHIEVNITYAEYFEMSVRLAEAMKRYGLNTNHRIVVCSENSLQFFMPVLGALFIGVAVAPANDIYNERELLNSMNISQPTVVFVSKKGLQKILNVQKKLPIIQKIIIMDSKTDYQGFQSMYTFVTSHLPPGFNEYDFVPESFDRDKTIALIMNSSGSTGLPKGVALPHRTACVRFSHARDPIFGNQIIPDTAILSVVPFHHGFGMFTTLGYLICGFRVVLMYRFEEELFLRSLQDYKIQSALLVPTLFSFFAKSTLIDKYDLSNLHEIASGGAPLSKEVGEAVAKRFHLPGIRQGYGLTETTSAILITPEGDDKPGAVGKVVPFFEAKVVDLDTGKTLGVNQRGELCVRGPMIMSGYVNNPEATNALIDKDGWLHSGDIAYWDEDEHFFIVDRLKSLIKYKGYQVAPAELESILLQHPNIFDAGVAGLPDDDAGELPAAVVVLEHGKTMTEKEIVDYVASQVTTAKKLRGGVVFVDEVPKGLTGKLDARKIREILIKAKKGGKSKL

`CC(C)(C)NCC(O)c1cc(O)cc(O)c1` (centres undefined): the Potency result in test [1], in test [3], in test [5], in [6], in test [7] and in test [8] was “inactive” each time. The Potency result in test [9], in [10], in test [11], in test [12], in test [13] and in test [14] was “inactive” throughout. In addition, the Potency result in [15] is “inactive”. For the same compound, in [2], the Potency is 0.0019 µM (active). In addition, in test [4], the outcome was inactive.
Turning to `CC1=C(C=O)C(C)(C)CC=C1`, the Potency entry in test [2], in [3], in [5], in [6], in test [16] and in test [7] was “inactive” each time. Further, the Potency result in test [8], in [9], in test [10], in [11], in [12] and in test [13] was “inactive” in each case. The Potency result in test [14] and in [15] was “inactive” each time. Besides, the compound was called inactive in test [4].
With `C1COC(NC(C2CC2)C2CC2)=N1`, the Potency result in [1], in test [2], in test [3], in test [5], in [6] and in test [16] was “inactive” in each case. For the same compound, the Potency entry in test [7], in test [8], in test [9], in [10], in [11] and in test [12] was “inactive” in each case. The Potency result in test [13], in test [17], in [18] and in test [14] was “inactive” each time. For the same compound, the compound was called inactive in test [4] and in test [19].
Turning to `CCC(C)(C)C(=O)O[C@H]1C[C@@H](C)C=C2C=C[C@H](C)[C@H](CC[C@@H]3C[C@@H](O)CC(=O)O3)[C@H]21`, the Potency entry in [1], in test [2], in test [3], in test [5], in test [7] and in [8] was “inactive” throughout. For the same compound, the Potency entry in [11], in test [13], in test [14] and in [15] was “inactive” in each case. For the same compound, in test [4], the outcome was inactive. The Potency is 9.44 µM (active) in test [6]; 3.86 µM (active) and 841 nM (active) in test [16]; 12 µM (active) in test [10].
In the case of `C=C(C)C(=O)O`, the Potency result in [1], in test [2], in test [3], in test [5], in test [16] and in test [7] was “inactive” each time. Also, the Potency entry in test [8], in test [9], in test [10], in test [11], in test [14] and in test [15] was “inactive” each time. Moreover, the result in test [4] was inactive.
On to `CCCN[C@H]1CCc2nc(N)sc2C1`, for which the Potency entry in test [2], in test [3], in [5], in test [16], in [7] and in test [8] was “inactive” throughout. In addition, the Potency entry in [9], in test [10], in test [11] and in [14] was “inactive” each time. Moreover, in test [4], the outcome was inactive.
For the compound `CC[C@@H](N)CO`, the Potency entry in test [3], in [5], in test [16], in [7], in test [8] and in [9] was “inactive” each time. The Potency entry in test [10], in [11], in test [12], in test [13], in [14] and in test [15] was “inactive” throughout. Moreover, the call in [4] was inactive.
